In PubChem BioAssay (NCATS):
Records with an inconclusive call do not appear. Calls of active or inactive are those of the source. The call rests on the fitted dose curve; in most records, active means well fitted inhibition curve with a large enough effect; inconclusive means small, poorly fitted or top-dose-only effect; inactive means flat fitted curve, though single readings scatter. Bridge positions count the residues as written; N and C are the ends. Square brackets hold non-standard residues; d marks the D form. Peptide text beside a SMILES is read from it. * marks the point of attachment. Ileψ(thiazoline)Cys = CC[C@H](C)[C@H](N)C1=N[C@H](C(=O)*)CS1; d(aIle) = CC[C@H](C)[C@@H](N)C(=O)O; dOrn = NCCC[C@@H](N)C(=O)O

test system: CP335; assay: qHTS profiling for inhibitors of Plasmodium falciparum proliferation (AID 504749); further: nearly all actives have a fitted effect of over 60% in size;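 on activity, negative = inhibition: 0% = DMSO vehicle and full inhibition = artemisinin control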; settings: P. falciparum in erythrocytes, SYBR Green DNA, 72 h; series mostly up to 12.8 µM; activity, negative = inhibition: at the top concentration
Method in brief: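 Fluorescence of SYBR Green-bound parasite DNA, read at 485/535 nm, served as the growth measure. Infected erythrocytes were cultured with compound 72 h; artemisinin (0.29 uM) and DMSO wells defined the normalization range.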
Potency means the concentration at half of the fitted maximal effect.

Row | Compound | activity, negative = inhibition | Potency
1 | C[C@@H]1C[C@H]2[C@@H]3C[C@H](F)C4=CC(=O)C=C[C@@]4(C)[C@]3(F)[C@H](O)C[C@]2(C)[C@@]1(O)C(=O)CO | 7.42% (inactive) | –
2 | C[C@H](O)Cn1cnc2c1c(=O)n(C)c(=O)n2C | 1.7% (inactive) | –
3 | CCCCC[C@H](O)/C=C\[C@@H]1[C@H](O)CC(=O)[C@@H]1CCCCCCC(=O)O | -1.26% (inactive) | –
4 | CC(=C(CCOP(=O)(O)O)SC(=O)c1ccccc1)N(C=O)Cc1cnc(C)nc1N | -0.124% (inactive) | –
5 | NC[C@@H]1O[C@@H](O[C@H]2[C@H](O)[C@H](O[C@@H]3O[C@H](CO)[C@@H](O)[C@H](N)[C@@H]3O)[C@@H](N)C[C@H]2N)[C@H](N)C[C@@H]1O | 2.97% (inactive) | –
6 | CCc1c(C)[nH]c2c1C(=O)[C@H](CN1CCOCC1)CC2 | -1.03% (inactive) | –
7 | CC[C@H](C)[C@H](N)C1=N[C@H](C(=O)N[C@@H](CC(C)C)C(=O)N[C@@H](CCC(=O)O)C(=O)N[C@@H](C(=O)N[C@H]2CCCCNC(=O)[C@@H](CC(N)=O)NC(=O)[C@@H](CC(=O)O)NC(=O)[C@@H](Cc3cnc[nH]3)NC(=O)[C@@H](Cc3ccccc3)NC(=O)[C@@H]([C@@H](C)CC)NC(=O)[C@@H](CCCN)NC2=O)[C@@H](C)CC)CS1 ({Ileψ(thiazoline)Cys}-LE[d(aIle)]K[dOrn][d(aIle)][dF][dH][dD][dN]; lactam 4-C) | -1.04% (inactive) | –
8 | O=C(N/N=C\c1ccc([N+](=O)[O-])o1)c1ccc(O)cc1 | – | 2030 nM (active)
9 | CCOC(=O)O[C@@H](C)OC(=O)[C@@H]1N2C(=O)[C@@H](NC(=O)[C@@H](N)c3ccccc3)[C@H]2SC1(C)C | -1.97% (inactive) | –
10 | O=C(O)COCCN1CCN([C@@H](c2ccccc2)c2ccc(Cl)cc2)CC1 | 2.37% (inactive) | –
11 | C#C[C@]1(O)CC[C@@H]2[C@H]3CCC4=CCCC[C@@H]4[C@@H]3CC[C@@]21C | 1.01% (inactive) | –
12 | CC1(C)[C@@H](OC(=O)CCC(=O)O)CC[C@@]2(C)[C@H]1CC[C@@]1(C)[C@H]2C(=O)C=C2[C@H]3C[C@](C)(C(=O)O)CC[C@]3(C)CC[C@@]21C | 4.21% (inactive) | –
13 | C[C@H](CCC(=O)O)[C@H]1CC[C@@H]2[C@@H]3[C@@H](O)C[C@H]4C[C@@H](O)CC[C@@]4(C)[C@H]3CC[C@@]21C | -1.69% (inactive) | –
